# Columns and labels:
# Assay in all cases: SPOT peptide array binding signal intensity (averaged, normalized) (arbitrary units (background-subtracted, floor 0; scale differs between SH3 domains)); higher = stronger binding of the SH3 domain to the peptide
# [1] = biological target: AgAbp1
# Procedure, shortened: (§1)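 To measure binding, SH3 domains from four yeast species were fused to GST, expressed in E. coli BL21(DE3) and purified on glutathione Sepharose. Each domain was incubated at 10 μg/ml overnight at 4°C on cellulose membranes with synthetic 15-mer peptides whose cysteines were replaced by serines. Anti-GST antibody, an HRP anti-mouse secondary and luminol were used for detection, and images were quantified with Genespotter. Reported binding signal is normalized, background-subtracted spot intensity averaged over replicates, in arbitrary units that differ between domains.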
# [2] = biological target: AgBbc1
# Procedure, shortened: as §1
# [3] = biological target: AgBem1-D1
# Procedure, shortened: as §1
# [4] = biological target: AgBzz1-D1
# Procedure, shortened: as §1
# [5] = biological target: AgBzz1-D2
# Procedure, shortened: as §1
# [6] = biological target: AgCyk3
# Procedure, shortened: as §1
# [7] = biological target: AgFus1
# Procedure, shortened: as §1
# [8] = biological target: AgHof1
# Procedure, shortened: as §1
# [9] = biological target: AgHse1
# Procedure, shortened: as §1
# [10] = biological target: AgLsb1
# Procedure, shortened: as §1
# [11] = biological target: AgLsb4
# Procedure, shortened: as §1
# [12] = biological target: AgMyo5
# Procedure, shortened: as §1
# [13] = biological target: AgNbp2
# Procedure, shortened: as §1
# [14] = biological target: AgRvs167
# Procedure, shortened: as §1
# [15] = biological target: AgSho1
# Procedure, shortened: as §1
# [16] = biological target: AgSla1-D1-D2
# Procedure, shortened: as §1
# [17] = biological target: AgSla1-D3
# Procedure, shortened: as §1
# [18] = biological target: CaAbp1-D1
# Procedure, shortened: as §1
# [19] = biological target: CaAbp1-D2
# Procedure, shortened: as §1
# [20] = biological target: CaBbc1
# Procedure, shortened: as §1
# [21] = biological target: CaBem1-D1
# Procedure, shortened: as §1
# [22] = biological target: CaBzz1-D1
# Procedure, shortened: as §1
# [23] = biological target: CaBzz1-D2
# Procedure, shortened: as §1
# [24] = biological target: CaCyk3
# Procedure, shortened: as §1
# [25] = biological target: CaFus1
# Procedure, shortened: as §1
# [26] = biological target: CaHof1
# Procedure, shortened: as §1
# [27] = biological target: CaHse1
# Procedure, shortened: as §1
# [28] = biological target: CaLsb1
# Procedure, shortened: as §1
# [29] = biological target: CaLsb4
# Procedure, shortened: as §1
# [30] = biological target: CaMyo5
# Procedure, shortened: as §1
# [31] = biological target: CaNbp2
# Procedure, shortened: as §1
# [32] = biological target: CaRvs167
# Procedure, shortened: as §1
# [33] = biological target: CaRvs167-3
# Procedure, shortened: as §1
# [34] = biological target: CaSho1
# Procedure, shortened: as §1
# [35] = biological target: CaSla1-D1-D2
# Procedure, shortened: as §1
# [36] = biological target: CaSla1-D3
# Procedure, shortened: as §1
# [37] = biological target: ScAbp1
# Procedure, shortened: as §1
# [38] = biological target: ScBbc1
# Procedure, shortened: as §1
# [39] = biological target: ScBem1-D1
# Procedure, shortened: as §1
# [40] = biological target: ScBzz1-D1
# Procedure, shortened: as §1
# [41] = biological target: ScBzz1-D2
# Procedure, shortened: as §1
# [42] = biological target: ScCyk3
# Procedure, shortened: as §1
# [43] = biological target: ScFus1
# Procedure, shortened: as §1
# [44] = biological target: ScHof1
# Procedure, shortened: as §1
# [45] = biological target: ScHse1
# Procedure, shortened: as §1
# [46] = biological target: ScLsb1
# Procedure, shortened: as §1
# [47] = biological target: ScLsb2
# Procedure, shortened: as §1
# [48] = biological target: ScLsb3
# Procedure, shortened: as §1
# [49] = biological target: ScLsb4
# Procedure, shortened: as §1
# [50] = biological target: ScMyo3
# Procedure, shortened: as §1
# [51] = biological target: ScMyo5
# Procedure, shortened: as §1
# [52] = biological target: ScNbp2
# Procedure, shortened: as §1
# [53] = biological target: ScPex13
# Procedure, shortened: as §1
# [54] = biological target: ScRvs167
# Procedure, shortened: as §1
# [55] = biological target: ScSho1
# Procedure, shortened: as §1
# [56] = biological target: ScSla1-D1-D2
# Procedure, shortened: as §1
# [57] = biological target: ScSla1-D3
# Procedure, shortened: as §1
# [58] = biological target: SpAbp1-D1
# Procedure, shortened: as §1
# [59] = biological target: SpBbc1
# Procedure, shortened: as §1
# [60] = biological target: SpBzz1-D1
# Procedure, shortened: as §1
# [61] = biological target: SpBzz1-D2
# Procedure, shortened: as §1
# [62] = biological target: SpCyk3
# Procedure, shortened: as §1
# [63] = biological target: SpHof1
# Procedure, shortened: as §1
# [64] = biological target: SpHof1-2
# Procedure, shortened: as §1
# [65] = biological target: SpHof1-3
# Procedure, shortened: as §1
# [66] = biological target: SpHse1
# Procedure, shortened: as §1
# [67] = biological target: SpLsb1
# Procedure, shortened: as §1
# [68] = biological target: SpLsb4
# Procedure, shortened: as §1
# [69] = biological target: SpMyo1
# Procedure, shortened: as §1
# [70] = biological target: SpNbp2
# Procedure, shortened: as §1
# [71] = biological target: SpPex13
# Procedure, shortened: as §1
# [72] = biological target: SpRvs167
# Procedure, shortened: as §1
# [73] = biological target: SpSla1-D1-D2
# Procedure, shortened: as §1
# [74] = biological target: SpSla1-D3
# Procedure, shortened: as §1
binder,measurement,setting,value
ALFRLSFFFPLDPAY,SPOT peptide array binding signal intensity,[1],90.5
same,SPOT peptide array binding signal intensity,[2],59.5
same,SPOT peptide array binding signal intensity,[3],487
same,SPOT peptide array binding signal intensity,[4],204
same,SPOT peptide array binding signal intensity,[5],161
same,SPOT peptide array binding signal intensity,[6],40.5
same,SPOT peptide array binding signal intensity,[7],3740
same,SPOT peptide array binding signal intensity,[8],184
same,SPOT peptide array binding signal intensity,[9],2470
same,SPOT peptide array binding signal intensity,[10],66
same,SPOT peptide array binding signal intensity,[11],1960
same,SPOT peptide array binding signal intensity,[12],6.5
same,SPOT peptide array binding signal intensity,[13],796
same,SPOT peptide array binding signal intensity,[14],40.7
same,SPOT peptide array binding signal intensity,[15],2320
same,SPOT peptide array binding signal intensity,[16],150
same,SPOT peptide array binding signal intensity,[17],25.5
same,SPOT peptide array binding signal intensity,[18],494
same,SPOT peptide array binding signal intensity,[19],621
same,SPOT peptide array binding signal intensity,[20],162
same,SPOT peptide array binding signal intensity,[21],141
same,SPOT peptide array binding signal intensity,[22],574
same,SPOT peptide array binding signal intensity,[23],416
same,SPOT peptide array binding signal intensity,[24],68
same,SPOT peptide array binding signal intensity,[25],4730
same,SPOT peptide array binding signal intensity,[26],10
same,SPOT peptide array binding signal intensity,[27],985
same,SPOT peptide array binding signal intensity,[28],79.5
same,SPOT peptide array binding signal intensity,[29],278
same,SPOT peptide array binding signal intensity,[30],156
same,SPOT peptide array binding signal intensity,[31],1460
same,SPOT peptide array binding signal intensity,[32],578
same,SPOT peptide array binding signal intensity,[33],964
same,SPOT peptide array binding signal intensity,[34],2260
same,SPOT peptide array binding signal intensity,[35],131
same,SPOT peptide array binding signal intensity,[36],848
same,SPOT peptide array binding signal intensity,[37],81.5
same,SPOT peptide array binding signal intensity,[38],9.5
same,SPOT peptide array binding signal intensity,[39],110
same,SPOT peptide array binding signal intensity,[40],218
same,SPOT peptide array binding signal intensity,[41],531
same,SPOT peptide array binding signal intensity,[42],246
same,SPOT peptide array binding signal intensity,[43],3920
same,SPOT peptide array binding signal intensity,[44],2.5
same,SPOT peptide array binding signal intensity,[45],4160
same,SPOT peptide array binding signal intensity,[46],70.2
same,SPOT peptide array binding signal intensity,[47],24
same,SPOT peptide array binding signal intensity,[48],674
same,SPOT peptide array binding signal intensity,[49],104
same,SPOT peptide array binding signal intensity,[50],35
same,SPOT peptide array binding signal intensity,[51],62.8
same,SPOT peptide array binding signal intensity,[52],802
same,SPOT peptide array binding signal intensity,[53],116
same,SPOT peptide array binding signal intensity,[54],91.7
same,SPOT peptide array binding signal intensity,[55],2780
same,SPOT peptide array binding signal intensity,[56],120
same,SPOT peptide array binding signal intensity,[57],426
same,SPOT peptide array binding signal intensity,[58],303
same,SPOT peptide array binding signal intensity,[59],57.2
same,SPOT peptide array binding signal intensity,[60],838
same,SPOT peptide array binding signal intensity,[61],6.5
same,SPOT peptide array binding signal intensity,[62],55
same,SPOT peptide array binding signal intensity,[63],844
same,SPOT peptide array binding signal intensity,[64],230
same,SPOT peptide array binding signal intensity,[65],1850
same,SPOT peptide array binding signal intensity,[66],2380
same,SPOT peptide array binding signal intensity,[67],15.5
same,SPOT peptide array binding signal intensity,[68],463
same,SPOT peptide array binding signal intensity,[69],91
same,SPOT peptide array binding signal intensity,[70],2350
same,SPOT peptide array binding signal intensity,[71],565
same,SPOT peptide array binding signal intensity,[72],131
same,SPOT peptide array binding signal intensity,[73],8
same,SPOT peptide array binding signal intensity,[74],192
GRSRLFPHSPLGRSS,SPOT peptide array binding signal intensity,[61],0.375
same,SPOT peptide array binding signal intensity,[62],≤ 0
same,SPOT peptide array binding signal intensity,[63],68.5
same,SPOT peptide array binding signal intensity,[64],15
same,SPOT peptide array binding signal intensity,[65],412
same,SPOT peptide array binding signal intensity,[66],730
same,SPOT peptide array binding signal intensity,[67],0.25
same,SPOT peptide array binding signal intensity,[68],≤ 0
same,SPOT peptide array binding signal intensity,[69],≤ 0
same,SPOT peptide array binding signal intensity,[70],419
same,SPOT peptide array binding signal intensity,[71],10.5
same,SPOT peptide array binding signal intensity,[72],6.58
same,SPOT peptide array binding signal intensity,[73],10
same,SPOT peptide array binding signal intensity,[74],18.5
